Data as given in PubChem BioAssay (Tox21).
Results filed as inconclusive are left out. Activity calls are given as the source filed them. Unless noted, calls follow the shape of the dose curve; as a rule, active = well fitted curve in the direction sought with a large enough effect in the repeat runs; inconclusive = weak or mixed curves; inactive = no such curve, though single readings can be large; an effect the other way counts as inactive or inconclusive.

Assays:
[1] = qHTS assay to identify small molecule antagonists of the thyroid receptor (TR) signaling pathway - cell viability counter screen (AID 743064); also: nearly all actives have a fitted effect of over 50% in size
Summary of the method: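 Same-well viability check: GH3.TRE-Luc cells stimulated with 1 nM T3 alongside test compound for 23.5 h, followed by CellTiter-Fluor fluorescence.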

[2] = qHTS assay to identify small molecule antagonists of the thyroid receptor (TR) signaling pathway (AID 743065); also: series mostly up to about 70 µM; nearly all actives have a fitted effect of over 55% in size
Summary of the method: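 Antagonism measured as loss of luciferase signal in GH3 cells stably carrying a TRE-luciferase reporter, co-treated with compound and T3 (1 nM final) for 23.5 h at 37 C. Viability was read in the same well by CellTiter-Fluor.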

[3] = system: thyroid hormone receptor (rat, GH3 cells); experiment: qHTS assay to identify small molecule agonists of the thyroid receptor (TR) signaling pathway (AID 743066; calls by dose curve)
[4] = biological target: Estrogen receptor (Homo sapiens) (UniProt P03372); experiment: qHTS assay to identify small molecule antagonists of the estrogen receptor alpha (ER-alpha) signaling pathway (AID 743069; active = well fitted curve in the direction sought with a large enough effect in the signal ratio in the repeat runs, not every such curve was filed as active; the % refers to the signal ratio)
Summary of the method: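 Compound effects are measured against 17beta-estradiol stimulation in HEK293 cells with a UAS-controlled beta-lactamase reporter for ER-alpha. Exposure lasts 18 hr at 37C; LiveBLAzer B/G FRET substrate follows for 2 hr at room temperature.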

[5] = qHTS assay to identify small molecule antagonists of the estrogen receptor alpha (ER-alpha) signaling pathway - cell viability counter screen (AID 743074; calls by dose curve;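 also: HEK293 cells carrying ER-alpha-UAS-bla reporter stimulated with 17beta-estradiol; nearly all actives have a fitted effect of over 45% in size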)
[6] = biological target: Estrogen receptor (Homo sapiens) (UniProt P03372); experiment: qHTS assay to identify small molecule agonists of the estrogen receptor alpha (ER-alpha) signaling pathway (AID 743075; calls by dose curve)
[7] = biological target: Estrogen receptor (Homo sapiens) (UniProt P03372); experiment: qHTS assay to identify small molecule agonists of the estrogen receptor alpha (ER-alpha) signaling pathway using the BG1 cell line (AID 743079); also: nearly all actives have a fitted effect of over 20% in size
[8] = qHTS assay to identify small molecule antagonists of the estrogen receptor alpha (ER-alpha) signaling pathway using the BG1 cell line (AID 743080; calls by dose curve;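 also: BG1 cells stimulated with 17beta-estradiol alongside compound; series mostly up to about 70 µM; nearly all actives have a fitted effect of over 25% in size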)
Summary of the method: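 After 5 days in phenol-red-free 10% charcoal-stripped FBS medium, BG1-Luc-4E2 cells were seeded, left 24 h at 37 C, co-treated with compounds and 17beta-estradiol for 21.5 h, then assayed for viability and luciferase.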

[9] = qHTS assay to identify small molecule antagonists of the estrogen receptor alpha (ER-alpha) signaling pathway using the BG1 cell line - cell viability counter screen (AID 743081);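 also: compound given together with 17beta-estradiol as the ER stimulus; series mostly up to about 70 µM; nearly all actives have a fitted effect of over 45% in size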
[10] = biological target: Aromatase (Homo sapiens) (UniProt P11511); experiment: qHTS assay to identify aromatase inhibitors (AID 743083); also: series mostly up to about 70 µM; nearly all actives have a fitted effect of over 55% in size
% is scaled to controls: 0 for no effect and ±100 for the full control effect.

Sequence of Aromatase (Homo sapiens) (P11511 whole entry, looked up): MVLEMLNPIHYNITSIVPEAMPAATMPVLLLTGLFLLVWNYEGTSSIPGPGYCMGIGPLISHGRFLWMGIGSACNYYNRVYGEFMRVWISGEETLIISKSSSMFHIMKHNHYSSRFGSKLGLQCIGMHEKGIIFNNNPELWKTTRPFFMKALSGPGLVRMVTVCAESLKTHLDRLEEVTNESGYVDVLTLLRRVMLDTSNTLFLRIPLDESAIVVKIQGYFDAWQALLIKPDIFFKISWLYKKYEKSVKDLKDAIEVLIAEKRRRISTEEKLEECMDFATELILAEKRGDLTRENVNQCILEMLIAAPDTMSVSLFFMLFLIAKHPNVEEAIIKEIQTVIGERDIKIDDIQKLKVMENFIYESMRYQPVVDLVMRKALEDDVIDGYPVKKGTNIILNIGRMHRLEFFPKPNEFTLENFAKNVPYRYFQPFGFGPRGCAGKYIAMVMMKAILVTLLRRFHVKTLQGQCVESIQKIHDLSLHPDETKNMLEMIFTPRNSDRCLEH
Sequence of Estrogen receptor (Homo sapiens) (P03372 whole entry, looked up): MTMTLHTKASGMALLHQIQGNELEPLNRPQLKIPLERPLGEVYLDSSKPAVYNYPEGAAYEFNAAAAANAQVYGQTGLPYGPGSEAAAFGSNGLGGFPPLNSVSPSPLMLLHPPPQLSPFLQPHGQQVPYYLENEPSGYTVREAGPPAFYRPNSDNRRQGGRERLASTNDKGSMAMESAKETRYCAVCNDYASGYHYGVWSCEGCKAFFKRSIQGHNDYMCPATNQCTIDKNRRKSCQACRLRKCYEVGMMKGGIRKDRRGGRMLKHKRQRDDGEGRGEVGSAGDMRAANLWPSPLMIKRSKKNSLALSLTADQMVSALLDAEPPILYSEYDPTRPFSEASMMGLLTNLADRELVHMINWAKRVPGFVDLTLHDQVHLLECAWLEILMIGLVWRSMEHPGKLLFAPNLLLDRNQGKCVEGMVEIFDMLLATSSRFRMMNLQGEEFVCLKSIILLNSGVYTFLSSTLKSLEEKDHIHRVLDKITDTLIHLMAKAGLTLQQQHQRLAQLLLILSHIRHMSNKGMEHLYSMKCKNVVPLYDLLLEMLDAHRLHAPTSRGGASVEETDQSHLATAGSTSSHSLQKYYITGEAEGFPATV

O=C(CS(=O)Cc1ccco1)NC/C=C\COc1cc(CN2CCCCC2)ccn1 (stereo unspecified)
inactive: Potency [1] | Potency [2] | outcome [3] | outcome [4] | outcome [5] | outcome [6] | Potency [7] | Potency [8] | outcome [9] | Potency [10]

NNc1nnc(NN)c2ccccc12
inactive: Potency [1] | Potency [2] | outcome [3] | outcome [4] | outcome [5] | outcome [6] | Potency [7] | Potency [8] | outcome [9] | Potency [10]

CCNC(=O)C1CC(C)CCC1C(C)C (stereo unspecified)
inactive: Potency [1] | Potency [2] | outcome [3] | outcome [4] | outcome [5] | outcome [6] | Potency [7] | Potency [8] | outcome [9] | Potency [10]

CO[C@@H]1[C@@H](OC(N)=O)[C@@H](O)[C@H](Oc2ccc3c(O)c(NC(=O)c4ccc(O)c(CC=C(C)C)c4)c(=O)oc3c2C)OC1(C)C
inactive: Potency [1] | Potency [2] | outcome [3] | outcome [4] | outcome [5] | outcome [6] | Potency [7] | Potency [8] | outcome [9] | Potency [10]

CC1(C)S[C@@H]2[C@H](N=CN3CCCCCC3)C(=O)N2[C@H]1C(=O)O
inactive: Potency [1] | Potency [2] | outcome [3] | outcome [4] | outcome [5] | outcome [6] | Potency [7] | Potency [8] | outcome [9] | Potency [10]

C[C@@H](Oc1ccc(CNC(=O)c2cccnc2Oc2ccc3c(c2)OCO3)c(F)c1)C(=O)O
inactive: Potency [1] | Potency [2] | outcome [3] | outcome [4] | outcome [5] | outcome [6] | Potency [7] | Potency [8] | outcome [9] | Potency [10]

Cc1cc(C(C)(C)C)c(O)c(C)c1CC1=NCCN1
inactive: Potency [1] | Potency [2] | outcome [3] | outcome [4] | outcome [5] | outcome [6] | Potency [7] | Potency [8] | outcome [9] | Potency [10]

CCCCC(CC)COCCO (stereo unspecified)
inactive: Potency [1] | Potency [2] | outcome [3] | outcome [4] | outcome [5] | outcome [6] | Potency [7] | Potency [8] | outcome [9] | Potency [10]

CC(=O)/C=C/C1C(C)=CCC(C)C1(C)C (stereo unspecified)
inactive: Potency [1] | Potency [2] | outcome [3] | outcome [4] | outcome [5] | outcome [6] | Potency [7] | Potency [8] | outcome [9] | Potency [10]

CCCCN
inactive: Potency [1] | Potency [2] | outcome [3] | outcome [4] | outcome [5] | outcome [6] | Potency [7] | Potency [8] | outcome [9] | Potency [10]

O=S(O)(O)=S
inactive: activity change, negative = cytotoxic [1] 0% [at 8.44 µM] | activity, negative = inhibition [2] -1.88% [at 8.44 µM] | activation [3] -0.901% [at 8.08 µM] | activity, negative = inhibition [4] 6.18% [at 6.71 µM] | activity, negative = cytotoxicity [5] -12.1% [at 6.72 µM] | activation [6] -2.02% [at 6.71 µM] | activation [7] 6.37% [at 8.47 µM] | activity change, negative = inhibition [8] -6.18% [at 8.47 µM] | activity change, negative = cytotoxicity [9] -1.7% [at 8.47 µM] | activity, negative = inhibition [10] 5.06% [at 8.47 µM]

O=C(O)c1cc(Cl)cc([N+](=O)[O-])c1Cl
inactive: Potency [1] | Potency [2] | outcome [3] | outcome [4] | outcome [5] | outcome [6] | Potency [7] | Potency [8] | outcome [9] | Potency [10]

CCOC(=O)CC(=O)c1ccccc1
inactive: Potency [1] | Potency [2] | outcome [3] | outcome [4] | outcome [5] | outcome [6] | Potency [8] | outcome [9] | Potency [10]

NS(=O)(=O)c1ccc(NC(=O)CCC(=O)O)cc1
inactive: Potency [1] | Potency [2] | outcome [3] | outcome [4] | outcome [5] | outcome [6] | Potency [7] | Potency [8] | outcome [9] | Potency [10]

CC(C)C(=O)OCCc1ccccc1
inactive: Potency [1] | Potency [2] | outcome [3] | outcome [4] | outcome [5] | outcome [6] | Potency [7] | Potency [8] | outcome [9] | Potency [10]

CCCCOCCOC(=O)COc1nc(Cl)c(Cl)cc1Cl
inactive: Potency [1] | Potency [2] | outcome [3] | outcome [4] | outcome [5] | outcome [6] | Potency [7] | Potency [8] | outcome [9] | Potency [10]

CC(CC=O)CCCC(C)(C)O (stereo unspecified)
inactive: Potency [1] | Potency [2] | outcome [3] | outcome [4] | outcome [5] | outcome [6] | Potency [7] | Potency [8] | outcome [9] | Potency [10]

Cc1nc2n(c(=O)c1CCN1CCC(c3noc4cc(F)ccc34)CC1)CCC[C@H]2O
inactive: Potency [1] | Potency [2] | outcome [3] | outcome [4] | outcome [5] | outcome [6] | Potency [7] | Potency [8] | outcome [9] | Potency [10]

CN(C)C(=O)CNC(=O)Cc1ccccc1
inactive: Potency [1] | Potency [2] | outcome [3] | outcome [4] | outcome [5] | outcome [6] | Potency [7] | Potency [8] | Potency [10]

C=C(C)C1CCC(C)(O)CC1 (stereo unspecified)
inactive: Potency [1] | Potency [2] | outcome [3] | outcome [4] | outcome [5] | outcome [6] | Potency [7] | Potency [8] | outcome [9] | Potency [10]

Cc1cccc(C)c1OCC(C)N (stereo unspecified)
inactive: Potency [1] | Potency [2] | outcome [3] | outcome [4] | outcome [5] | outcome [6] | Potency [7] | Potency [8] | outcome [9] | Potency [10]

CC(C)c1ccc2cc(C(C)C)ccc2c1
inactive: Potency [1] | Potency [2] | outcome [3] | outcome [4] | outcome [5] | outcome [6] | Potency [7] | outcome [9] | Potency [10]

CCC(C)NC(N)=O (stereo unspecified)
inactive: Potency [1] | Potency [2] | outcome [3] | outcome [4] | outcome [5] | outcome [6] | Potency [7] | Potency [8] | outcome [9] | Potency [10]

COc1ccc2c(c1)C(=O)N(CCc1ccc(S(=O)(=O)NC(=O)NC3CCCCC3)cc1)C(=O)C2(C)C
inactive: Potency [1] | Potency [2] | outcome [3] | outcome [4] | outcome [5] | outcome [6] | Potency [7] | Potency [8] | Potency [10]
